Results from PubChem BioAssay (Tox21).
Values joined by “and” are separate entries in the source; they are usually repeats but may differ in a detail not shown here. Equal values may be shown once. Inconclusive results are not listed. Active and inactive are the calls of the source. Unless noted, calls come from the whole dose curve; as a rule, active = well fitted curve in the direction sought with a large enough effect in the repeat runs; inconclusive = weak or mixed curves; inactive = no such curve, though single readings can be large; an effect the other way counts as inactive or inconclusive.

What was measured:
[1] = qHTS assay for small molecule agonists of the p53 signaling pathway (AID 651631; calls by dose curve; note: nearly all actives have a fitted effect of over 15% in size)
Outline: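 Quantitative high-throughput format: 4,000 p53RE-bla HCT-116 cells/well, 5 h pre-incubation, 16 h compound exposure at 37 °C, 2 h room-temperature substrate step, fluorescence intensity measured.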

[2] = qHTS assay for small molecules that induce genotoxicity in human embryonic kidney cells expressing luciferase-tagged ATAD5 (AID 651632); note: nearly all actives have a fitted effect of over 15% in size
Outline: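 DMSO vehicle served as the control. HEK293T reporter cells, 16 hr at 37C, then 30 min Amplite at room temperature; ATAD5 induction is measured as luciferase activity.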

[3] = qHTS assay for small molecule agonists of the p53 signaling pathway - cell viability (AID 651633; calls by dose curve;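 note: p53RE-bla HCT reporter cells with a stable beta-lactamase p53 reporter; series mostly up to about 83 µM; nearly all actives have a fitted effect of over 30% in size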)
Outline: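 p53RE-bla cells, seeded at 4,000 per well and rested 5 h at 37 C/5% CO2, received compounds in DMSO for 16 h at 37 C. CellTiter-Glo was then added, and luminescence was read after 30 min at room temperature to gauge cytotoxicity.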

[4] = qHTS assay for small molecules that induce genotoxicity in human embryonic kidney cells expressing luciferase-tagged ATAD5 - cell viability (AID 651634; calls by dose curve; note: nearly all actives have a fitted effect of over 25% in size; note: potency is the fitted concentration of half-maximal effect)
Outline: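 Here HEK293T cells with the ATAD5 luciferase reporter are incubated with test compounds for 15.5 hr, and cytotoxicity is then gauged by measuring protease activity in live cells using fluorescence.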

[5] = qHTS assay to test for compound auto fluorescence at 590 nm (red) in HepG2 cells (AID 720674)
Outline: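 Compound auto-fluorescence is scored relative to Rose Bengal sodium, measured at 540/590 nm in live HepG2 cultures after 1 hr compound contact (37 C, 5% CO2).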

[6] = qHTS assay to test for compound auto fluorescence at 535 nm (green) in HepG2 cells (AID 720675)
[7] = qHTS assay to test for compound auto fluorescence at 460 nm (blue) in HEK293 cells (AID 720678)
Outline: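 Auto fluorescence in the blue band was quantified as triamterene equivalency. HEK293 cells were seeded at 2,000/well, dosed after a 4-5 hr attachment, and kept overnight at 37C before the 405/460 nm reading.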

[8] = qHTS assay to test for compound auto fluorescence at 535 nm (green) in HEK293 cells (AID 720680)
[9] = qHTS assay to test for compound auto fluorescence at 460 nm (blue) in HEK293 cell free culture (AID 720681)
Outline: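 Test compounds were pinned into cell-free culture medium (DMEM with 10% FBS) and fluorescence was read directly at Ex/Em 405/460 nm. Signals were expressed as fluorescence equivalents of triamterene, with DMSO vehicle as control.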

[10] = qHTS assay to test for compound auto fluorescence at 535 nm (green) in HEK293 cell free culture (AID 720682)
Outline: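 Measurement is a direct plate read of green fluorescence (485 nm in, 535 nm out) after compound addition to serum-supplemented DMEM lacking cells, with fluorescein used to express intensities.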

[11] = qHTS assay to test for compound auto fluorescence at 590 nm (red) in HEK293 cell free culture (AID 720683)
Outline: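 Tox21 10K library compounds were pinned into cell-free DMEM with 10% FBS and fluorescence was read at excitation 540 nm. Activity is expressed as Rose Bengal sodium equivalency.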

[12] = qHTS assay to test for compound auto fluorescence at 590 nm (red) in HepG2 cell free culture (AID 720684)
Outline: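 Readout: intrinsic compound fluorescence at 590 nm emission after 540 nm excitation, scaled to Rose Bengal sodium. Matrix was cell-free MEM with 10% FBS; DMSO vehicle wells served as control.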

[13] = qHTS assay to test for compound auto fluorescence at 535 nm (green) in HepG2 cell free culture (AID 720686)
[14] = qHTS assay to test for compound auto fluorescence at 460 nm (blue) in HepG2 cells (AID 720687)
Outline: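 Cells (2,000/well in MEM with 10% FBS) attached overnight at 37 C, then were exposed to compound or DMSO for 1 hr at 37 C, 5% CO2. Fluorescence read at Ex/Em 405/460 nm, expressed as triamterene-equivalent signal.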

[15] = qHTS assay for small molecule disruptors of the mitochondrial membrane potential (AID 720635)
Outline: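 HepG2 cells (2,000/well) attached overnight at 37C, then took compound for 1 hr at 37C, 5% CO2. Mito-MPS dye was added for 30 min; fluorescence was read at 490/535 nm (monomers) and 540/590 nm (aggregates).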

[16] = qHTS assay to test for compound auto fluorescence at 590 nm (red) in HEK293 cells (AID 720679)
Outline: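 Autofluorescence equivalency to Rose Bengal sodium, 540/590nm, in HEK293 cells exposed overnight to 23 nL compound per well.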

[17] = qHTS assay for small molecule disruptors of the mitochondrial membrane potential - cell viability (AID 720634; calls by dose curve;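 note: human HepG2 liver cancer cells; series mostly up to about 83 µM; nearly all actives have a fitted effect of over 20% in size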)
Outline: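 Viability of HepG2 cells is scored from ATP content by luminescence; cells are exposed to compound for 1 hr at 37 C and 5% CO2, then dosed with m-MPI dye before the CellTiter-Glo reagent.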

[18] = qHTS assay to test for compound auto fluorescence at 460 nm (blue) in HepG2 cell free culture (AID 720685)
Outline: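 Cell-free plates of MEM plus 10% FBS received 23 nL compound or DMSO vehicle; blue-channel (405/460 nm) intensity scored against triamterene as reference fluorophore.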

[19] = molecular target: Glucocorticoid receptor (Homo sapiens) (UniProt P04150); test: qHTS assay to identify small molecule agonists of the glucocorticoid receptor (GR) signaling pathway (AID 720691; active = well fitted activation curve with a large enough effect in the signal ratio in the repeat runs, not every such curve was filed as active; the % refers to the signal ratio)
Sequence of Glucocorticoid receptor (Homo sapiens) (P04150 whole entry, looked up): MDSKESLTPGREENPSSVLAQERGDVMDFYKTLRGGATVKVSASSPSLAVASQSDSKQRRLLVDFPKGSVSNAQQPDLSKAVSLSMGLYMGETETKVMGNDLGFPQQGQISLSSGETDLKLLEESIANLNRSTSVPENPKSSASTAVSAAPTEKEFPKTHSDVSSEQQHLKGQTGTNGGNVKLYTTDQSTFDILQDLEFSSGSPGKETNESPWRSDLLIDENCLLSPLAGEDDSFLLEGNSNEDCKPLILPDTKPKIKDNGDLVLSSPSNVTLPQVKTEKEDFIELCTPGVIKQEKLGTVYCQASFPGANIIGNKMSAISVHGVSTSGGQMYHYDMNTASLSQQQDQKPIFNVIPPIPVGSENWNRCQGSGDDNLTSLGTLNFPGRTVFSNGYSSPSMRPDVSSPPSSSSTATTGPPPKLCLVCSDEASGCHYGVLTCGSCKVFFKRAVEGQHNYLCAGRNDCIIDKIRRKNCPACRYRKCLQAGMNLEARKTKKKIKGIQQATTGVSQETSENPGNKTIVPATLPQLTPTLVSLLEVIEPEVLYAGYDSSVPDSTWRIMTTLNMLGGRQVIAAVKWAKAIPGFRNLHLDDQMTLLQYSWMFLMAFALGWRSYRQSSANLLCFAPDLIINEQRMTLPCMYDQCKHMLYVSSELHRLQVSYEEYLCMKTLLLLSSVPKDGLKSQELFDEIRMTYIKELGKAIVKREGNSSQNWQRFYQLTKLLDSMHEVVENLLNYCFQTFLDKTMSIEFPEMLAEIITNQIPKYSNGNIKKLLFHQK
Outline: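 Compounds in DMSO, alongside positive controls, were added to GR-bla HeLa reporter cells and incubated 18 h at 37 C; GRE-driven beta-lactamase was detected by fluorescence after 2 h with FRET substrate at room temperature.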

[20] = molecular target: Glucocorticoid receptor (Homo sapiens) (UniProt P04150); test: qHTS assay to identify small molecule antagonists of the glucocorticoid receptor (GR) signaling pathway (AID 720692; active = well fitted inhibition curve with a large enough effect in the signal ratio in the repeat runs, not every such curve was filed as active; the % refers to the signal ratio; note: potency is the fitted concentration of half-maximal effect)
Outline: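 In a 1536-well cell format, compounds were added 4 h after seeding GR-bla HeLa cells, together with dexamethasone at 5 nM final; reporter activity was measured by FRET-substrate fluorescence following 18 h at 37 C.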

Measured: Potency

CCCCCCCC=O
not listed: [15] | [16] | [17] | [18] | [19] | [20]
inactive: all other assays above

CCNc1cccc(C)c1
not listed: [12] | [14] | [17] | [18] | [19] | [20]
inactive: all other assays above

N#Cc1ccccc1
not listed: [2] | [9] | [11] | [12]
inactive: all other assays above

O=S(=O)(O)c1ccccc1
not listed: [1] | [2] | [11] | [12] | [17]
inactive: all other assays above

Brc1ccc(Br)c(Br)c1
not listed: [9] | [11] | [12] | [15] | [16] | [17] | [19] | [20]
inactive: all other assays above

O=C(O)c1ccc(C(=O)O)c(C(=O)O)c1
not listed: [1] | [9] | [11] | [18]
inactive: all other assays above

CN(C)c1ccc(O)c2c1C[C@H]1C[C@H]3[C@H](N(C)C)C(=O)C(C(N)=O)=C(O)[C@@]3(O)C(=O)C1=C2O
not listed: [1] | [9] | [12] | [16]
inactive: all other assays above

CCCCCCCO
not listed: [1] | [9] | [11] | [14] | [15]
inactive: all other assays above

N[C@H](Cc1c[nH]c2ccccc12)C(=O)O
not listed: [1] | [2] | [20]
inactive: all other assays above

O=[N+]([O-])c1ccc2nc[nH]c2c1
not listed: [1] | [3] | [14] | [15] | [17] | [18] | [19] | [20]
inactive: all other assays above

OC1C(O)C(O)C(O)C(O)C1O (stereo unspecified)
not listed: [1] | [11] | [15] | [17] | [19] | [20]
inactive: all other assays above

CNC(=S)N(C)C
not listed: [9] | [11] | [14] | [15] | [16] | [17]
inactive: all other assays above

CN(C)c1ccc(Cc2ccc(N(C)C)cc2)cc1
not listed: [12] | [15] | [16] | [17]
inactive: all other assays above

CCCCCCCCCCCCCCCCO
not listed: [1] | [11] | [12] | [16] | [18]
inactive: all other assays above

O=c1[nH]cnc2[nH]ncc12
not listed: [1] | [9] | [11] | [15] | [16]
inactive: all other assays above

CC(C)(C)c1cc(Cc2cc(C(C)(C)C)c(O)c(C(C)(C)C)c2)cc(C(C)(C)C)c1O
not listed: [1] | [11] | [12] | [15] | [17] | [18]
inactive: all other assays above

C[C@]12CC[C@@H]3c4ccc(O)cc4CC[C@H]3[C@@H]1C[C@@H](O)[C@@H]2O
active: [20] 12 µM and 38.9 µM
not listed: [2] | [4] | [9] | [11] | [18]
inactive: all other assays above

CC(=O)OCc1ccccc1
not listed: [1] | [9] | [15] | [16] | [17] | [18]
inactive: all other assays above

C=C(C)[C@H]1CC=C(C)C(=O)C1
not listed: [1] | [11] | [15] | [17] | [18]
inactive: all other assays above

CC(=O)OCc1ccco1
not listed: [1] | [3] | [9] | [15] | [17] | [19] | [20]
inactive: all other assays above

Nc1ccc(Cl)c(N)c1
not listed: [1] | [9] | [15] | [16] | [19] | [20]
inactive: all other assays above

CCCCC(C=O)CC (stereo unspecified)
not listed: [1] | [12] | [14] | [16]
inactive: all other assays above

O=C1c2ccccc2CCc2ccccc21
not listed: [1] | [9] | [15] | [16] | [19] | [20]
inactive: all other assays above

O=S(=O)(O)c1ccc(N=Nc2c(O)ccc3cc(S(=O)(=O)O)ccc23)cc1
active: [4] 30.8 µM and 30.6 µM
not listed: [1] | [9] | [11] | [15]
inactive: all other assays above

Nc1nc(N)nc(-c2ccccc2)n1
not listed: [1] | [15] | [17] | [18]
inactive: all other assays above

O=C(O)c1cc2ccccc2cc1O
not listed: [1] | [9] | [12] | [15] | [18]
inactive: all other assays above

CC(C)c1cccc(C(C)C)c1
not listed: [1] | [3] | [14] | [15] | [18]
inactive: all other assays above

C[C@]12CCC(=O)C=C1CC[C@@H]1[C@@H]2[C@@H](O)C[C@@]2(C)[C@H]1CC[C@]2(O)C(=O)CO
not listed: [1] | [3] | [11] | [15] | [17] | [18] | [19] | [20]
inactive: all other assays above

CC(C)CC(C)O (stereo unspecified)
not listed: [1] | [3] | [12] | [14] | [15] | [19] | [20]
inactive: all other assays above

OCc1cccc(Oc2ccccc2)c1
not listed: [11] | [15] | [16] | [17] | [19] | [20]
inactive: all other assays above

CC1(C)OC[C@@H]2O[C@@]3(C(=O)O)OC(C)(C)O[C@H]3[C@@H]2O1
not listed: [1] | [16] | [18] | [19] | [20]
inactive: all other assays above

CC(=O)OC1CC(C)OC(C)O1 (stereo unspecified)
not listed: [1] | [3] | [9] | [14] | [15] | [18]
inactive: all other assays above

CC(C)(Oc1ccc(CCNC(=O)c2ccc(Cl)cc2)cc1)C(=O)O
not listed: [1] | [11] | [14] | [16]
inactive: all other assays above

CCO[Si](CCC#N)(OCC)OCC
not listed: [1] | [14]
inactive: all other assays above

CCCCOC(=O)c1ccc(N)cc1
not listed: [2]
inactive: all other assays above

CN/C(=C\[N+](=O)[O-])NCCSCc1csc(CN(C)C)n1
not listed: [11] | [15] | [16] | [17]
inactive: all other assays above

COc1ccc(N)c(C)c1
not listed: [1] | [9] | [11] | [15] | [17] | [19] | [20]
inactive: all other assays above

COc1ccc(CCC(C)=O)cc1
not listed: [1] | [9] | [11] | [12] | [15] | [17] | [19] | [20]
inactive: all other assays above

O=C(O)Cn1c(=O)n(Cc2ccc(Br)cc2F)c(=O)c2ccc(Cl)cc21
not listed: [4] | [11] | [15] | [16] | [17] | [20]
inactive: all other assays above

OCc1ccccc1
not listed: [1] | [12] | [14]
inactive: all other assays above
